# Reference: paper PMC4336329 (PLoS ONE, 2015)
# The campaign covered roughly 310,000 compounds. About 14,000 (4.5%) showed an effect of 50% or more. The effect is printed as a negative number. The sample as a whole holds a higher share of strong results than the screen did.
# Target: human ether-à-go-go-related gene (hERG) potassium channel (human, UniProt Q12809)
# Assay: primary screen, population patch clamp on CHO cells stably expressing hERG; higher = less effect of the substance
# 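Also: peak tail current of the secondary pulse compared with the same well before compound.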
# human ether-à-go-go-related gene (hERG) potassium channel, sequence (Q12809 whole entry, looked up): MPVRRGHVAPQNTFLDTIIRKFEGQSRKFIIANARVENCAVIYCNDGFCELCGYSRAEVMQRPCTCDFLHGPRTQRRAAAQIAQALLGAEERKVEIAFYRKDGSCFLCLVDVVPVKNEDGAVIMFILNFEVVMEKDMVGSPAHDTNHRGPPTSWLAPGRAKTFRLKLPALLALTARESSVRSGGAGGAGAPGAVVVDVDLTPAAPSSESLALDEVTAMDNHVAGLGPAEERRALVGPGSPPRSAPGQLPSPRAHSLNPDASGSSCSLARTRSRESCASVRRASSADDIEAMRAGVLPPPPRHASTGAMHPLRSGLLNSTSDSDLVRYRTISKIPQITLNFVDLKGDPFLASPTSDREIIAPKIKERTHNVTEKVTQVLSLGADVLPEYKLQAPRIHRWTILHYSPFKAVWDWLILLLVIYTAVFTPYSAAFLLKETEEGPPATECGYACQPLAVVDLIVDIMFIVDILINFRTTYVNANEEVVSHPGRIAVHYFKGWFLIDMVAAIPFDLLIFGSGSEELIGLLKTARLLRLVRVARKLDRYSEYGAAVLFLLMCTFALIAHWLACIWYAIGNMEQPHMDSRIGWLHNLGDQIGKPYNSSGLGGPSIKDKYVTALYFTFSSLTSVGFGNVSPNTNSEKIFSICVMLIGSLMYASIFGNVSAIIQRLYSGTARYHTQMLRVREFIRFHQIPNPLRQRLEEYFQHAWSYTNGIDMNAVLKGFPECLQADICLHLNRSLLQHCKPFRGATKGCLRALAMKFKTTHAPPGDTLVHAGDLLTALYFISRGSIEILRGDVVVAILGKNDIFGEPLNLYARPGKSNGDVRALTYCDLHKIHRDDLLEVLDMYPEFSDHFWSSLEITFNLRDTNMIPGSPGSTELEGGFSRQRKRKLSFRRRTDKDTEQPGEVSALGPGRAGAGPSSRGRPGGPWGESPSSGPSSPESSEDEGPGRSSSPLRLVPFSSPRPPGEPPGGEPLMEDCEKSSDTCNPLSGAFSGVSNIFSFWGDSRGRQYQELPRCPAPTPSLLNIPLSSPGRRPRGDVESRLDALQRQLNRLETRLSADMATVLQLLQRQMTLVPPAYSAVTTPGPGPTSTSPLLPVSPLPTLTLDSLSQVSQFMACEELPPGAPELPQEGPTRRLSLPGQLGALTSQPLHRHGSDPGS
row,SMILES,"hERG current change (%, negative = inhibition) at 10uM [%]"
1,Cc1cc(C)cc(-n2c(SCC(=O)NCc3ccc4c(c3)OCO4)nc3ccccc3c2=O)c1,15.9
2,O=C(c1ccc(Cl)c(S(=O)(=O)N2CCOCC2)c1)N1CCN(c2ccccc2F)CC1,-15.1
3,CCOC(=O)C1CCN(CC(O)COCc2ccccc2)CC1.O=C(O)C(=O)O (stereo not shown),-31.1
4,Cc1ccc(Cn2c(SCCN3CCCCC3)nc3c2c(=O)n(C)c(=O)n3C)cc1,-75.4
5,CC12CCC(=O)N1C(C(=O)Nc1ccccc1N1CCCCC1)CS2 (stereo not shown),-15.9
6,CCOc1ccc(CN(C)C(=O)CCNC(=O)c2ccco2)cc1,1.35
7,CCCC(C)NCC(=O)Nc1ccccc1-c1ccccc1.O=C(O)C(=O)O (stereo not shown),-21.5
8,CC(=O)Nc1ccc(OCC(O)CN2CCN(c3ccccc3Cl)CC2)cc1 (stereo not shown),-50.2
9,CCOc1cccc(CN2CCCC(N3CCN(c4cccc(Cl)c4)CC3)C2)c1O (stereo not shown),-58.7
10,CCOC(=O)C1CCCN(C(=O)C(=O)Nc2ccc3nc4n(c(=O)c3c2)CCCCC4)C1 (stereo not shown),-1.21
11,CC1(C)Cc2c(cnn2-c2ccc(F)cc2)C(NC(=O)Cn2cncn2)C1 (stereo not shown),7.61
12,CC(=O)c1ccc(OCc2ccc(C(=O)c3ccccc3)cc2)cc1,0.433
13,COc1ccc(C)cc1NC(=O)NNC(=O)c1cc2ccccc2cc1O,12.1
14,O=C(Nc1ccccc1)N(Cc1ccc(Cl)cc1)CC(O)C(F)(F)F (stereo not shown),8.33
15,Cc1[nH]c2ccccc2c1Cc1nnc(SCC(=O)NCc2ccco2)o1,4.19
16,Cn1ncnc2c(=O)n(C)c(=O)nc1-2,-2.67
17,CCN(CC)CCCNC(=O)C1CCC(CNS(=O)(=O)c2c(C)cc(C)cc2C)CC1 (stereo not shown),-13.5
18,Nc1ncnc(Nc2cccc(C(F)(F)F)c2)n1,-5.45
19,COc1cccc(C2c3[nH]c4ccccc4c3CCN2Cc2ncc[nH]2)c1 (stereo not shown),-49.4
20,Cc1csc(NC(=O)c2ccc3c(=O)n4c(nc3c2)CCCCC4)n1,-80.3
21,Cc1ccc(S(=O)(=O)C2(C(=O)N3CCCCC3C)CC2)cc1 (stereo not shown),1.58
22,C/C(=N\NC(=O)c1ccc(NS(=O)(=O)c2cccs2)cc1)c1ccc(O)cc1O,-0.956

row,SMILES,"hERG current change (%, negative = inhibition) at 10uM [%]"
1,CCOC(=O)N1CCC(NC(=O)c2oc3c(F)cccc3c2C)CC1,-15.4
2,C/C(=N\NC(=O)C1CC1)c1ccc(N2CCOCC2)cc1,-0.403
3,Cc1cccc(NC(=O)c2c(O)c3ccccc3n(C)c2=O)c1,25.8
4,CN1C=CC=C/C1=C1\SC(=S)N(N)C1=O,26.4
5,O=C(CSc1ccc2nnc(-c3ccccn3)n2n1)NCC1CCCO1 (stereo not shown),-8.53
6,COc1ccc(N2CCN(c3ncnc4scc(-c5ccc(C)cc5)c34)CC2)cc1,13
7,CCCC(=O)N(CCc1ccc(OC)cc1)Cc1nc2ccccc2c(=O)[nH]1,-8.61
8,COCCN(C(=S)Nc1ccc(OC)c(Cl)c1)C1CCN(C(C)C)CC1,-35.9
9,COc1ccc(/C=N\NC(=O)c2ccc(=O)[nH]n2)cc1O,18.4
10,Cc1ccc(CN2CCN(Cc3cn[nH]c3-c3ccccc3)CC2CCO)o1 (stereo not shown),-12.7
11,CCN(CC)S(=O)(=O)c1cccc(-c2nnc(SCCCC(=O)c3ccccc3)o2)c1,-23.8
12,O=C(Nc1ccccc1N1CCN(C(=O)c2ccc(Cl)cc2)CC1)c1ccc2c(c1)OCO2,-46.8
13,CCc1ccc(Nc2n[n+](-c3ccccc3)c(-c3ccc(N(CC)CC)cc3)s2)cc1.[Cl-],-36
14,CN1CCc2c(sc3c2C(=O)NC(/C=C\c2ccccc2)N3)C1 (stereo not shown),-58.6
15,O=C(c1cc(COc2ccc(F)cc2Cl)on1)N1CCCC(OCc2cccnc2)C1 (stereo not shown),-53.5
16,COc1ccc(CNC(=O)C(c2cccs2)N(C(=O)c2csnn2)C2CC2)cc1 (stereo not shown),-12.2
17,CC(=O)c1ccc(OCCOc2ccc([N+](=O)[O-])cc2)cc1,-57.6
18,COC(=O)c1cccc(S(=O)(=O)N2CCC(C)CC2)c1,-4.23
19,O=C(CSc1nc2ccccc2c(=O)n1CCCO)NC1CC1,-13.4
20,Cc1cc(C(=O)Nc2ccc3ccccc3c2)oc1C,-68.1
21,COCCN(CCOC)c1ncc(Cl)c(C(=O)c2c(C)cc3ccccn23)n1,-4.6
22,Cn1c(=O)c2c(nc(NCc3ccco3)n2CC(O)COc2ccccc2)n(C)c1=O (stereo not shown),-25.9

row,SMILES,"hERG current change (%, negative = inhibition) at 10uM [%]"
1,COc1ccccc1C(=O)NCC(=O)Nc1cccnc1,20.5
2,CCOC(=O)c1oc2ccccc2c1CN1CCN(c2ccccc2)CC1.Cl,-26.6
3,COCCNC(=S)N1CCN(c2ccc(Cl)cc2)CC1,-12.9
4,Cc1ccc(NS(=O)(=O)c2cccc(C(=O)NCC(c3ccc(F)cc3)N3CCOCC3)c2)cc1 (stereo not shown),-16.8
5,Nc1cc(=O)[nH]c(=O)n1-c1ccc(Cl)cc1,15.2
6,Cc1c(C(=O)N2CCN(c3ccccn3)CC2)oc2ccccc12,-28
7,COc1ccc(C(=O)N2CC3(C)C4CCC3(C)C2(C#N)C4)cc1OC (stereo not shown),4.65
8,COC(=O)Cn1c2nc3ccccc3nc2c2cccc(C)c21,9.86
9,Cl.Cn1c(C(=O)N2CCN(Cc3ccc4c(c3)OCO4)CC2)cc2sccc21,-8.46
10,O=C(Cn1nc(Cc2cccnc2)c2ccccc2c1=O)NCC1CCCO1 (stereo not shown),9.7
11,Nc1ccccc1-c1nnc2n1CCCCC2,25.8
12,CCN1CCN(C(=O)Cc2ccccc2OC)CC1,13.3
13,CC1(C)CC2CC(C)(CN2C(=S)NC(=O)c2ccccc2Cl)C1 (stereo not shown),3.14
14,CC1CCN(CCCNC(=O)CN2C(=O)CSc3ccc(S(=O)(=O)N4CCC(C)CC4)cc32)CC1,-54.5
15,COCCCn1c(SCC(=O)Nc2sc3c(c2C#N)CCCC3)nnc1-c1ccncc1,-49.4
16,COCCNC(=O)c1ccc2c(=O)n(Cc3ccco3)c(SCC(=O)NC3CCCCC3)nc2c1,-47.1
17,CSc1cccc(NC(=S)N(CCN(C)C)C(C)c2ccccn2)c1 (stereo not shown),-36.2
18,CC(C)(C)c1ccc(C(=O)Nc2ccc(O)c3c(=O)cc(-c4ccccc4Cl)oc23)cc1,-3.26
19,Cc1ccccc1Nc1nc(N2CCOCC2)nc(N2CCOCC2)n1.Cl,14
20,Cc1ccc(S(=O)(=O)N(C)c2ccc(OCC(=O)NCC3(N(C)C)CCCCC3)cc2)cc1,-73.5
21,Cc1nn(C)c(=O)n1N(C)c1ncc(C(F)(F)F)cc1Cl,23.8
22,CCN(CC(=O)NCc1cccs1)S(=O)(=O)c1ccc([N+](=O)[O-])cc1,-68.2

row,SMILES,"hERG current change (%, negative = inhibition) at 10uM [%]"
1,COC(=O)C1Cc2ccccc2CN1S(=O)(=O)c1ccc(C)cc1 (stereo not shown),1.57
2,COc1cccc(NC(=O)CSc2nc(C3CC3)nc3ccccc23)c1,4.75
3,Cn1c(CNC(=O)c2ccc(Cl)cc2)nnc1SCC(=O)N1CCOCC1,15.4
4,O=C(NCCCCc1ccccc1)c1cccc(Br)c1,-3.79
5,Cc1ccc(S(=O)(=O)N2CCC(=O)N(CCOC(=O)Nc3cccc(Cl)c3)CC2)cc1,-65.7
6,O=C(c1sccc1Br)N1CCN(Cc2ccc3c(c2)OCO3)CC1,-11
7,Cc1ccccc1S(=O)(=O)Cc1ccc(C(=O)NCCN(Cc2ccccc2)C(C)C)o1,-55.6
8,Cc1ccnc(NC(=O)C2CCN(S(=O)(=O)c3ccc4ccccc4c3)CC2)c1,7.94
9,O=C(NCCN1CCN(C(=O)c2cccs2)CC1)c1cccs1,-35.8
10,CN(C)S(=O)(=O)c1ccc(N2CCCC2)c(C(=O)NCc2ccc(Cl)cc2)c1,-68.5
11,CCC(Sc1nnc(-c2ccc(C)c(Cl)c2)n1CC)C(=O)Nc1nccs1 (stereo not shown),-20.6
12,CSc1ccc(CN2CCN(S(=O)(=O)Cc3ccccc3)CC2)cc1,1.28
13,Cc1nc2ccc(NC(=O)c3cccs3)cc2s1,19.8
14,COc1ccc(N(C(=O)c2cccnc2)S(=O)(=O)c2cc(OC)ccc2OC)cc1,-21.8
15,C=CCn1c(SCC(=O)Nc2ccc(F)cc2)nnc1-c1cnccn1,-58.9
16,Cl.OC(Cc1ccccc1)(c1ccccc1)C1CN2CCC1CC2 (stereo not shown),-49.7
17,CCCCN(C)C1CCN(C(=S)Nc2ccc(OCC)cc2)CC1,-76.7
18,CCOc1ccccc1NC(=O)CSc1nnc(Cn2c(=O)sc3ccccc32)n1C,-61.9
19,CCOc1cccc(N2C(=O)CC(N(CCc3ccc(OC)c(OC)c3)C(=O)CC)C2=O)c1 (stereo not shown),24.9
20,CCCCNC(=O)c1nn2cc(Br)cnc2c1Br,-62.3
21,CCC(Sc1ccc2nnc(-c3cccnc3)n2n1)C(=O)OC (stereo not shown),-47
22,Cc1ccc(C(=O)N/N=C2\SCC(=O)N2c2cc(C)ccc2C)cc1,8.16
